Each structure is given as a SMILES string. Records with an inconclusive call do not appear. The source made the active and inactive calls. Unless noted, the call rests on the fitted dose curve; in most records, active means well fitted curve in the direction sought with a large enough effect in the repeat runs; inconclusive means weak or mixed curves; inactive means no such curve, though single readings can be large; an effect the other way counts as inactive or inconclusive.

Test [1] can be described thus: A CellTox Green Cytotoxicity Assay to monitor cytotoxicity in HepG2 cells - 16 hour (AID 1224876). Further: nearly all actives have a fitted effect of over 45% in size. The procedure, abridged: (§1)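 HepG2, 600 cells/well premixed w/ CellTox Green; 5 h settle, 37 C/5% CO2; pintool cpd add (DMSO); 37 C, 40 h; fluorescence read at 0, 8, 16, 24, 32, 40 h.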
A short description of test [2]: qHTS RealTime-Glo MT Cell Viability Assay in HepG2 cells - 32 hour (AID 1224877). Further: nearly all actives have a fitted effect of over 55% in size. In outline:
(§2)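 qHTS, HepG2, 600 cells/well, RealTime-Glo (NanoLuc + prosubstrate) added with cells; 5 h preincubation; DMSO compound addition; 37 C; luminescence at 0/8/16/24/32/40 h.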
In general terms: In qHTS, concentration-response curves come from the screen itself.

A short description of test [3]: A CellTox Green Cytotoxicity Assay to monitor cytotoxicity in HepG2 cells - 24 hour (AID 1224878). Further: nearly all actives have a fitted effect of over 45% in size. In outline:
as §1

Test [4] can be described thus: A CellTox Green Cytotoxicity Assay to monitor cytotoxicity in HepG2 cells - 40 hour (AID 1224879). Further: nearly all actives have a fitted effect of over 40% in size. In outline:
as §1

Test [5] can be described thus: qHTS RealTime-Glo MT Cell Viability Assay in HEK293 cells - 0 hour (AID 1224880). Further: top concentration of the series differs between compounds; nearly all actives have a fitted effect of over 45% in size. The procedure, abridged:
(§3)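 Luminescence readout at each listed time point; HEK293, 600 cells/well, RealTime-Glo MT reagent added with cells; compounds pinned (23 nL in DMSO) after 5 h at 37 C; continuous culture at 37 C.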

Test [6] is described as follows: A CellTox Green Cytotoxicity Assay to monitor cytotoxicity in HEK293 cells - 32 hour (AID 1224881). Further: nearly all actives have a fitted effect of over 40% in size. In outline: (§4)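 Read-out: fluorescence of a cell-impermeant cyanine dye staining DNA of dead cells, proportional to cytotoxicity. HEK293, 600 cells/well with reagent, compound (23 nL DMSO) added after 5 h; reads at 0, 8, 16, 24, 32, 40 h.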
Test [7] is described as follows: A CellTox Green Cytotoxicity Assay to monitor cytotoxicity in HepG2 cells - 0 hour (AID 1224882). Further: nearly all actives have a fitted effect of over 35% in size. In outline:
as §1

Test [8] can be described thus: A CellTox Green Cytotoxicity Assay to monitor cytotoxicity in HepG2 cells - 32 hour (AID 1224883). Further: nearly all actives have a fitted effect of over 50% in size. In outline:
as §1

The nature of test [9]: A CellTox Green Cytotoxicity Assay to monitor cytotoxicity in HEK293 cells - 8 hour (AID 1224884). Further: nearly all actives have a fitted effect of over 35% in size. Further: potency means the concentration at half of the fitted maximal effect. In outline: as §4
A short description of test [10]: qHTS RealTime-Glo MT Cell Viability Assay in HepG2 cells - 16 hour (AID 1224885). Further: nearly all actives have a fitted effect of over 50% in size. The procedure, abridged:
as §2

Test [11] in a line: qHTS RealTime-Glo MT Cell Viability Assay in HEK293 cells - 8 hour (AID 1224887). Further: top concentration of the series differs between compounds; nearly all actives have a fitted effect of over 50% in size. The procedure, abridged: as §3
Test [12] is described as follows: A CellTox Green Cytotoxicity Assay to monitor cytotoxicity in HEK293 cells - 16 hour (AID 1224888). Further: nearly all actives have a fitted effect of over 35% in size. The procedure, abridged:
as §4

Test [13] can be described thus: qHTS RealTime-Glo MT Cell Viability Assay in HepG2 cells - 0 hour (AID 1224889). Further: nearly all actives have a fitted effect of over 50% in size. The procedure, abridged: as §2
Test [14] in a line: A CellTox Green Cytotoxicity Assay to monitor cytotoxicity in HepG2 cells - 8 hour (AID 1224890). Further: nearly all actives have a fitted effect of over 45% in size. In outline: as §1
Test [15] can be described thus: qHTS assay to identify small molecule antagonists of the estrogen receptor alpha (ER-alpha) signaling pathway using the BG1 cell line in the presence of 0.1 nM 17-beta-estradiol - cell viability counter screen (AID 1259241). Further: nearly all actives have a fitted effect of over 40% in size. In outline: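 Viability in VM7Luc4E2 cells after 22 hr compound exposure under 0.1 nM 17beta-estradiol stimulation, by CellTiter-Fluor.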
Test [16] can be described thus: qHTS assay to identify small molecule antagonists of the androgen receptor (AR) signaling pathway using the MDA cell line in the presence of 0.5 nM R1881 - cell viability counter screen (AID 1259242). Further: nearly all actives have a fitted effect of over 45% in size. In outline: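 Live-cell protease fluorescence, CellTiter-Fluor, 30 min at 37C. Cells: MDA-kb2, 3,000/well, preincubated 5 hr. Compounds plus 0.5 nM R1881 final, 16 hr, 37C, 0% CO2.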

Test [17] deals with Estrogen receptor (Homo sapiens) (UniProt P03372). Description: qHTS assay to identify small molecule antagonists of the estrogen receptor alpha (ER-alpha) signaling pathway using the BG1 cell line in the presence of 0.1 nM 17-beta-estradiol (AID 1259244). Further: nearly all actives have a fitted effect of over 50% in size. The procedure, abridged: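 Luminescence after ONE-Glo (30 min, room temperature) measured ERE-luciferase activity in VM7Luc4E2 cells treated 22 h with compound and 0.1 nM final 17beta-estradiol as stimulator.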
Estrogen receptor (Homo sapiens), sequence (P03372 whole entry, looked up): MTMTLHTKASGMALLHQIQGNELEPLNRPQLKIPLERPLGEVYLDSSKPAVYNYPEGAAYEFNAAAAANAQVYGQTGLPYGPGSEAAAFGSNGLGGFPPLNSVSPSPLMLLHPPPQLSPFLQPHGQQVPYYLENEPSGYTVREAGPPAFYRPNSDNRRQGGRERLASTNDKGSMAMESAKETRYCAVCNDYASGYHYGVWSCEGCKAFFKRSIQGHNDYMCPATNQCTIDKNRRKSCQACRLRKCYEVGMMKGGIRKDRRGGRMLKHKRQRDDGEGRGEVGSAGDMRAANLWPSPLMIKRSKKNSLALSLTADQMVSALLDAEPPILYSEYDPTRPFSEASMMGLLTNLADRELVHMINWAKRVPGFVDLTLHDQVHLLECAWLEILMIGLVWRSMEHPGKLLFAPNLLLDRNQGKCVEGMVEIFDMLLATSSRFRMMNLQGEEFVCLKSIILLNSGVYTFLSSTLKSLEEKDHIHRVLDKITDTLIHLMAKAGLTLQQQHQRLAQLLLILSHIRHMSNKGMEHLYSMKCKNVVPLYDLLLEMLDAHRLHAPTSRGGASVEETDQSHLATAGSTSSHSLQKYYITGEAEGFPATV

Test [18] in a line: qHTS assay to identify small molecule HDAC inhibitors (AID 1259364). The procedure, abridged: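 HCT-116 (wild type), 1,500 cells/well, overnight; compound 2 hr 37C 5% CO2; HDAC-Glo I/II reagent 30 min RT; luminescence readout.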
Test [19] in a line: qHTS RealTime-Glo MT Cell Viability Assay in HEK293 cells - 24 hour (AID 1224886). In outline:
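Assay medium contained NanoLuc luciferase plus cell-permeant prosubstrate, added with HEK293 cells at 600 cells/well. After 5 h at 37 C/5% CO2 compounds were added; plates stayed at 37 C for 40 h with serial luminescence reads.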

Test [20] in a line: qHTS assay to identify small molecule phospholipidosis (PLD) inducers (AID 1259344; active means well fitted curve in the direction sought with a large enough effect; an effect the other way counts as inactive or inconclusive). The procedure, abridged: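 Image-based: LipidTOX Red pit count/intensity per well and per cell; HepG2, 24 h compound at 37 C, PFA fixation, Hoechst counterstain.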

Take `Cc1ccccc1C`: the Potency result in [1], in [3], in [4], in test [6], in [7] and in test [8] was “inactive” throughout. Also, the Potency entry in [9], in test [11], in test [12], in test [13], in test [14] and in [15] was “inactive” throughout. The Potency result in test [16] and in [17] was “inactive” in each case. In addition, the molecule was classed as inactive in test [2], in [5] and in test [10].

As to `C1=CCC(c2ccccc2)CC1` (centres undefined), the Potency result in test [1], in [3], in test [4], in test [6], in test [7] and in [8] was “inactive” throughout. Besides, the Potency entry in test [11], in test [12], in test [13], in test [14], in test [16] and in test [18] was “inactive” each time. The molecule was classed as inactive in test [2], in test [5] and in test [10].

For the molecule `NC(Cc1c[nH]c2ccccc12)C(=O)O` (centres undefined), the Potency entry in test [1], in [3], in test [4], in test [6], in [7] and in test [8] was “inactive” each time. Moreover, the Potency result in test [9], in [11], in [12], in test [13], in test [14] and in test [15] was “inactive” in each case. Moreover, the Potency result in test [16] and in test [18] was “inactive” in each case. For the same molecule, the outcome in test [2], in [5] and in test [10] was inactive.

As for `CCC(=O)OCCC(C)CCC=C(C)C` (centres undefined), the Potency entry in test [1], in [3], in [4], in test [6], in test [7] and in test [8] was “inactive” throughout. Moreover, the Potency entry in test [9], in test [19], in [11], in test [12], in test [13] and in [14] was “inactive” in each case. The Potency result in test [16] and in [18] was “inactive” each time. The molecule was classed as inactive in test [2], in test [5] and in test [10].

Regarding `C=C[C@@H](C)CCC=C(C)C`, the Potency entry in [1], in test [3], in test [4], in test [6], in test [7] and in test [8] was “inactive” each time. The Potency result in test [9], in test [11], in test [12], in test [13], in [14] and in test [15] was “inactive” each time. For the same molecule, the Potency result in [16] and in test [18] was “inactive” in each case. For the same molecule, the outcome in [2], in test [5] and in test [10] was inactive.

For the molecule `C1CCN2C[C@@H]3C[C@@H](CN4CCCC[C@@H]34)[C@H]2C1`, the Potency result in test [1], in test [3], in [4], in test [6], in test [7] and in [8] was “inactive” each time. Besides, the Potency result in test [9], in [19], in test [11], in [12], in [13] and in [14] was “inactive” throughout. Besides, the Potency entry in [16] and in [18] was “inactive” each time. Moreover, the outcome in test [2], in [5], in test [10] and in test [20] was inactive.

On to `CC(C)COC(=O)COc1ccc(Cl)cc1Cl`, for which the Potency result in [1], in test [3], in [4], in [6], in test [7] and in test [8] was “inactive” in each case. The Potency entry in [19], in test [11], in test [13], in test [14], in test [15] and in test [16] was “inactive” in each case. In addition, the Potency entry in test [18] was “inactive”. Moreover, the molecule was classed as inactive in test [2], in test [5] and in test [10]. In addition, the Potency in test [9] is 43.6 µM (active).

On to `CCOC(=O)C(=O)c1csc(NC=O)n1`, for which the Potency entry in [1], in [3], in test [4], in test [6], in test [7] and in test [8] was “inactive” in each case. Besides, the Potency entry in test [9], in test [11], in [12], in [13], in [14] and in test [15] was “inactive” each time. For the same molecule, the Potency entry in test [16], in test [17] and in [18] was “inactive” each time. For the same molecule, the call in [2], in test [5] and in test [10] was inactive.

As for `CC(C)(C)NCCO`, the Potency result in test [1], in test [3], in [4], in test [6], in test [7] and in [8] was “inactive” each time. Besides, the Potency entry in test [19], in test [11], in test [12], in [13], in test [14] and in test [15] was “inactive” throughout. The Potency entry in test [16], in [17] and in [18] was “inactive” each time. The result in test [2], in [5] and in [10] was inactive.

The record behind these values is PubChem BioAssay (Tox21).
